Measurements as given in the supplement of paper PMC8728848.
The sample as a whole holds a higher share of the strongest signals than the screen did.

Columns and labels:
Assay in all cases: glycan array binding signal (z-score within array); higher = stronger binding
Settings in all cases: glycan notation: IUPAC condensed, linker removed
[1] = target: Fuc(a1-2)Gal(b1-3)GalNAc(b1-3)Gal(a1-4)Gal(b1-4)Glc
Summary of the method: (§1)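 Negative Z-scores can be read as non-binding. The Z-score is calculated within each array and then averaged across arrays of one protein sequence at different concentrations or buffers and across linkers. Arrays, 3228 in all, were curated from the Consortium for Functional Glycomics database and kept only where the protein sequence was available.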

[2] = target: Fuc(a1-2)[Gal(a1-3)]Gal(b1-4)GlcNAc(b1-2)Man(a1-3)[Fuc(a1-2)[Gal(a1-3)]Gal(b1-4)GlcNAc(b1-2)Man(a1-6)]Man(b1-4)GlcNAc(b1-4)GlcNAc
Summary of the method: as §1

[3] = target: Fuc(a1-2)[Gal(a1-3)]Gal(b1-4)GlcNAc(b1-3)[Fuc(a1-2)[Gal(a1-3)]Gal(b1-4)GlcNAc(b1-6)]GalNAc
Summary of the method: as §1

[4] = target: Fuc(a1-2)[Gal(a1-3)]Gal(b1-4)GlcNAc(b1-6)GalNAc
Summary of the method: as §1

[5] = target: Fuc(a1-2)[GalNAc(a1-3)]Gal(b1-4)[Fuc(a1-3)]GlcNAc
Summary of the method: as §1

[6] = target: Fuc(a1-3)[Gal(b1-4)]GlcNAc(b1-6)GalNAc
Summary of the method: as §1

[7] = target: Fuc(a1-3)[Gal3S(b1-4)]Glc
Summary of the method: as §1

[8] = target: Gal(a1-3)Gal(b1-4)[Fuc(a1-3)]GlcNAc(b1-2)Man(a1-3)[Gal(a1-3)Gal(b1-4)[Fuc(a1-3)]GlcNAc(b1-2)Man(a1-6)]Man(b1-4)GlcNAc(b1-4)GlcNAc
Summary of the method: as §1

Gal(a1-4)GlcNAc = target: Gal(a1-4)GlcNAc
Summary of the method: as §1

Gal(b1-3)Gal = target: Gal(b1-3)Gal
Summary of the method: as §1

[9] = target: Gal(b1-3)GlcNAc(a1-3)Gal(b1-4)GlcNAc
Summary of the method: as §1

Gal(b1-3)GlcNAc(b1-2)Man = target: Gal(b1-3)GlcNAc(b1-2)Man
Summary of the method: as §1

[10] = target: Gal(b1-3)GlcNAc(b1-3)Gal(b1-3)GlcNAc
Summary of the method: as §1

[11] = target: Gal(b1-3)[Neu5Ac(a2-6)]GalNAc
Summary of the method: as §1

[12] = target: Gal(b1-3)[Neu5Ac(a2-6)]GlcNAc(b1-4)Gal(b1-4)Glc
Summary of the method: as §1

Gal(b1-4)Gal = target: Gal(b1-4)Gal
Summary of the method: as §1

Gal(b1-4)GlcNAc = target: Gal(b1-4)GlcNAc
Summary of the method: as §1

[13] = target: Gal(b1-4)GlcNAc(b1-3)Gal(b1-4)GlcNAc(b1-2)Man(a1-3)[Gal(b1-4)GlcNAc(b1-3)Gal(b1-4)GlcNAc(b1-2)Man(a1-6)]Man(b1-4)GlcNAc(b1-4)GlcNAc
Summary of the method: as §1

[14] = target: Gal(b1-4)GlcNAc(b1-3)Gal(b1-4)GlcNAc(b1-2)[Gal(b1-4)GlcNAc(b1-3)Gal(b1-4)GlcNAc(b1-6)]Man(a1-6)[Gal(b1-4)GlcNAc(b1-3)Gal(b1-4)GlcNAc(b1-2)Man(a1-3)]Man(b1-4)GlcNAc(b1-4)GlcNAc
Summary of the method: as §1

[15] = target: Gal(b1-4)GlcNAc(b1-3)Gal(b1-4)GlcNAc(b1-3)GalNAc
Summary of the method: as §1

[16] = target: Gal(b1-4)GlcNAc(b1-3)[GlcNAc(b1-6)]Gal(b1-4)GlcNAc
Summary of the method: as §1

Gal3S(b1-4)Glc6S = target: Gal3S(b1-4)Glc6S
Summary of the method: as §1

[17] = target: Gal3S(b1-4)[Fuc(a1-3)]GlcNAc6S
Summary of the method: as §1

Gal6P(b1-4)GlcNAc = target: Gal6P(b1-4)GlcNAc
Summary of the method: as §1

GalNAc(b1-4)GlcNAc = target: GalNAc(b1-4)GlcNAc
Summary of the method: as §1

GalNAc4S6S(b1-4)GlcNAc = target: GalNAc4S6S(b1-4)GlcNAc
Summary of the method: as §1

Glc(a1-6)Glc(a1-6)Glc = target: Glc(a1-6)Glc(a1-6)Glc
Summary of the method: as §1

[18] = target: GlcNAc(b1-2)[GlcNAc(b1-4)]Man(a1-3)[GlcNAc(b1-4)][GlcNAc(b1-2)Man(a1-6)]Man(b1-4)GlcNAc(b1-4)GlcNAc
Summary of the method: as §1

[19] = target: GlcNAc(b1-3)Gal(b1-4)GlcNAc(b1-3)Gal(b1-4)GlcNAc(b1-2)Man(a1-3)[GlcNAc(b1-3)Gal(b1-4)GlcNAc(b1-3)Gal(b1-4)GlcNAc(b1-2)Man(a1-6)]Man(b1-4)GlcNAc(b1-4)GlcNAc
Summary of the method: as §1

[20] = target: GlcNAc(b1-3)Gal(b1-4)GlcNAc(b1-3)Gal(b1-4)GlcNAc(b1-3)Gal(b1-4)GlcNAc(b1-3)Gal(b1-4)GlcNAc(b1-2)Man(a1-3)[GlcNAc(b1-3)Gal(b1-4)GlcNAc(b1-3)Gal(b1-4)GlcNAc(b1-3)Gal(b1-4)GlcNAc(b1-3)Gal(b1-4)GlcNAc(b1-2)Man(a1-6)]Man(b1-4)GlcNAc(b1-4)GlcNAc
Summary of the method: as §1

[21] = target: GlcNAc(b1-3)Gal(b1-4)GlcNAc(b1-6)[Gal(b1-3)]GalNAc
Summary of the method: as §1

GlcNAc(b1-4)GlcNAc = target: GlcNAc(b1-4)GlcNAc
Summary of the method: as §1

Kdn(a2-3)Gal(b1-3)GlcNAc = target: Kdn(a2-3)Gal(b1-3)GlcNAc
Summary of the method: as §1

Kdn(a2-3)Gal(b1-4)Glc = target: Kdn(a2-3)Gal(b1-4)Glc
Summary of the method: as §1

[22] = target: Man(a1-2)Man(a1-2)Man(a1-3)Man
Summary of the method: as §1

[23] = target: Neu5Ac(a2-3)Gal(b1-3)GlcNAc(b1-2)[Neu5Ac(a2-3)Gal(b1-3)GlcNAc(b1-4)]Man(a1-6)[Neu5Ac(a2-3)Gal(b1-3)GlcNAc(b1-2)Man(a1-3)]Man(b1-4)GlcNAc(b1-4)GlcNAc
Summary of the method: as §1

[24] = target: Neu5Ac(a2-3)Gal(b1-3)GlcNAc6S
Summary of the method: as §1

[25] = target: Neu5Ac(a2-3)Gal(b1-4)GlcNAc(b1-2)Man
Summary of the method: as §1

[26] = target: Neu5Ac(a2-3)Gal(b1-4)[Fuc(a1-3)]GlcNAc(b1-6)[Neu5Ac(a2-3)Gal(b1-3)]GalNAc
Summary of the method: as §1

[27] = target: Neu5Ac(a2-6)Gal(b1-4)GlcNAc(b1-2)Man(a1-3)[GlcNAc(b1-4)][Neu5Ac(a2-6)Gal(b1-4)GlcNAc(b1-2)Man(a1-6)]Man(b1-4)GlcNAc(b1-4)GlcNAc
Summary of the method: as §1

[28] = target: Neu5Ac(a2-6)Gal(b1-4)GlcNAc(b1-2)Man(a1-3)[Neu5Ac(a2-3)Gal(b1-4)GlcNAc(b1-2)Man(a1-6)]Man(b1-4)GlcNAc(b1-4)GlcNAc
Summary of the method: as §1

[29] = target: Neu5Ac(a2-6)Gal(b1-4)GlcNAc(b1-2)Man(a1-3)[Neu5Ac(a2-6)Gal(b1-4)GlcNAc(b1-2)Man(a1-6)]Man(b1-4)GlcNAc(b1-4)[Fuc(a1-6)]GlcNAc
Summary of the method: as §1

[30] = target: Neu5Ac(a2-6)Gal(b1-4)GlcNAc(b1-2)Man(a1-6)Man(b1-4)GlcNAc(b1-4)GlcNAc
Summary of the method: as §1

[31] = target: Neu5Ac(a2-6)Gal(b1-4)GlcNAc(b1-3)Gal(b1-3)GlcNAc
Summary of the method: as §1

[32] = target: Neu5Ac(a2-8)Neu5Ac(a2-8)Neu5Ac
Summary of the method: as §1

B1: Gal-9-hFc (Mus musculus), O08573-2 (protein)
chain: MALFSAQSPYINPIIPFTGPIQGGLQEGLQVTLQGTTKSFAQRFVVNFQNSFNGNDIAFHFNPRFEEGGYVVCNTKQNGQWGPEERKMQMPFQKGMPFELCFLVQRSEFKVMVNKKFFVQYQHRVPYHLVDTIAVSGCLKLSFITFQTQNFRPAHQAPMAQTTIHMVHSTPGQMFSTPGIPPVVYPTPAYTIPFYTPIPNGLYPSKSIMISGNVLPDATRFHINLRCGGDIAFHLNPRFNENAVVRNTQINNSWGQEERSLLGRMPFSRGQSFSVWIICEGHCFKVAVNGQHMCEYYHRLKNLQDINTLEVAGDIQLTHVQT
- glycan array binding signal (z-score) [1]: -0.29
- glycan array binding signal (z-score) [2]: 1.3
- glycan array binding signal (z-score) [3]: 4.4
- glycan array binding signal (z-score) [4]: 0.473
- glycan array binding signal (z-score) [5]: -0.286
- glycan array binding signal (z-score) [6]: 0.042
- glycan array binding signal (z-score) [7]: -0.196
- glycan array binding signal (z-score) [8]: -0.043
- glycan array binding signal (z-score) (Gal(a1-4)GlcNAc): -0.452
- glycan array binding signal (z-score) (Gal(b1-3)Gal): 0.036
- glycan array binding signal (z-score) [9]: -0.259
- glycan array binding signal (z-score) (Gal(b1-3)GlcNAc(b1-2)Man): -0.243
- glycan array binding signal (z-score) [10]: 0.085
- glycan array binding signal (z-score) [11]: 0.317
- glycan array binding signal (z-score) [12]: -0.501
- glycan array binding signal (z-score) (Gal(b1-4)Gal): 0.307
- glycan array binding signal (z-score) (Gal(b1-4)GlcNAc): -0.167
- glycan array binding signal (z-score) [13]: 1.94
- glycan array binding signal (z-score) [14]: 3.74
- glycan array binding signal (z-score) [15]: 0.354
- glycan array binding signal (z-score) [16]: 2.07
- glycan array binding signal (z-score) (Gal3S(b1-4)Glc6S): 4.35
- glycan array binding signal (z-score) [17]: 3.57
- glycan array binding signal (z-score) (Gal6P(b1-4)GlcNAc): -0.364
- glycan array binding signal (z-score) (GalNAc(b1-4)GlcNAc): -0.176
- glycan array binding signal (z-score) (GalNAc4S6S(b1-4)GlcNAc): -0.079
- glycan array binding signal (z-score) (Glc(a1-6)Glc(a1-6)Glc): 0.138
- glycan array binding signal (z-score) [18]: 2.04
- glycan array binding signal (z-score) [19]: 0.436
- glycan array binding signal (z-score) [20]: -0.207
- glycan array binding signal (z-score) [21]: -0.325
- glycan array binding signal (z-score) (GlcNAc(b1-4)GlcNAc): 4.66
- glycan array binding signal (z-score) (Kdn(a2-3)Gal(b1-3)GlcNAc): -0.153
- glycan array binding signal (z-score) (Kdn(a2-3)Gal(b1-4)Glc): 2.38
- glycan array binding signal (z-score) [22]: -0.431
- glycan array binding signal (z-score) [23]: -0.482
- glycan array binding signal (z-score) [24]: -0.023
- glycan array binding signal (z-score) [25]: 3.47
- glycan array binding signal (z-score) [26]: 0.233
- glycan array binding signal (z-score) [27]: -0.272
- glycan array binding signal (z-score) [28]: -0.448
- glycan array binding signal (z-score) [29]: -0.496
- glycan array binding signal (z-score) [30]: -0.192
- glycan array binding signal (z-score) [31]: -0.307
- glycan array binding signal (z-score) [32]: 2.03
